The results in this text go back to PubChem BioAssay (NCATS).

Assay [1] can be described thus: qHTS profiling for inhibitors of Plasmodium falciparum proliferation (AID 504749). Further: nearly all actives have a fitted effect of over 60% in size.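 On activity, negative = inhibition: 0% = DMSO vehicle and full inhibition = artemisinin control.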 The settings on record: P. falciparum in erythrocytes, SYBR Green DNA, 72 h. Put shortly: (§1)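 P. falciparum-infected erythrocytes (0.3% parasitemia, 2.5% hematocrit final) were exposed to compounds for 72 h at 37 C in 5% CO2, then lysed with SYBR Green buffer overnight at room temperature; parasite DNA fluorescence was normalized to artemisinin and DMSO controls.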
A general note: In qHTS, concentration-response curves come from the screen itself.

Assay [2] relates to 3D7. Described as above. The settings on record: P. falciparum in erythrocytes, SYBR Green DNA, 72 h; series mostly up to 28.7 µM. Put shortly: as §1
The subject of assay [3] is 7G8. Described as above. The settings on record: P. falciparum in erythrocytes, SYBR Green DNA, 72 h; series mostly up to 28.7 µM. Put shortly: as §1
Assay [4] has as its system AA1029. The description is as above. The settings on record: P. falciparum in erythrocytes, SYBR Green DNA, 72 h; series mostly up to 28.7 µM. The procedure, abridged: as §1
Assay [5] relates to AS120. The description is as above. The settings on record: P. falciparum in erythrocytes, SYBR Green DNA, 72 h; series mostly up to 28.7 µM. The procedure, abridged: as §1
For assay [6], the system named is ATS189. The assay is described as above. The settings on record: P. falciparum in erythrocytes, SYBR Green DNA, 72 h; series mostly up to 28.7 µM. The procedure, abridged:
as §1

Assay [7] deals with C2A. The assay is described as above. The settings on record: P. falciparum in erythrocytes, SYBR Green DNA, 72 h; series mostly up to 28.7 µM. The procedure, abridged:
as §1

Assay [8] deals with CP185. The assay is described as above. The settings on record: P. falciparum in erythrocytes, SYBR Green DNA, 72 h; series mostly up to 28.7 µM. The procedure, abridged: as §1
Assay [9] relates to CP191. The assay is described as above. The settings on record: P. falciparum in erythrocytes, SYBR Green DNA, 72 h; series mostly up to 28.7 µM. The procedure, abridged:
as §1

Assay [10] relates to CP192. The description is as above. The settings on record: P. falciparum in erythrocytes, SYBR Green DNA, 72 h; series mostly up to 28.7 µM. The procedure, abridged:
as §1

For assay [11], the system named is CP194. The description is as above. The settings on record: P. falciparum in erythrocytes, SYBR Green DNA, 72 h; series mostly up to 28.7 µM. Put shortly:
as §1

Assay [12] concerns CP201. The description is as above. The settings on record: P. falciparum in erythrocytes, SYBR Green DNA, 72 h; series mostly up to 28.7 µM. The procedure, abridged:
as §1

In assay [13] the test system is ATS95. Described as above. The settings on record: P. falciparum in erythrocytes, SYBR Green DNA, 72 h; series mostly up to 28.7 µM. Put shortly: as §1
The mark [14] stands for this setting: at 28.7 µM (top of the series), parasite line A.
The mark [15] stands for this setting: at 28.7 µM (top of the series), parasite line B.

Inconclusive results are not listed. A number with no mark means an inactive call. Active and inactive are the calls of the source. The call rests on the fitted dose curve; in most records, active means well fitted inhibition curve with a large enough effect; inconclusive means small, poorly fitted or top-dose-only effect; inactive means flat fitted curve, though single readings scatter.
Potency means the concentration at half of the fitted maximal effect.

Turning to `CC(C)CCCC(C)CCCC(C)CCCCC(C)CCCC(C)CCCC(C)C` (stereo unspecified), the figures for the activity, negative = inhibition in [1] (setting [14]) and in [1] (setting [15]) were -0.284% and 17.5%, respectively. Also, the Potency entry in [2], in assay [3], in [4], in assay [5], in assay [6] and in [7] was “inactive” in each case. Moreover, the Potency entry in [8] is “inactive”. The result in assay [9], in [10], in assay [11] and in assay [12] was inactive.
As to `Cc1cc(=O)[nH]c(=S)[nH]1`, the activity, negative = inhibition in assay [1] (setting [14]) was 10.7%; in assay [1] (setting [15]), 5.6%. For the same compound, the Potency result in assay [2], in [3], in [4], in assay [5], in assay [6] and in [13] was “inactive” throughout. In addition, the Potency entry in assay [7] and in assay [8] was “inactive” throughout. Also, the outcome in [9], in assay [10], in assay [11] and in assay [12] was inactive.
Take `Cc1c(C)c2c(c(C)c1OC(=O)c1cccnc1)CC[C@@](C)(CCC[C@H](C)CCC[C@H](C)CCCC(C)C)O2`: the activity, negative = inhibition was -3.82% in assay [1] (setting [14]) and -2.45% in assay [1] (setting [15]). In addition, the Potency result in [2], in [3], in [4], in assay [5], in assay [6] and in assay [13] was “inactive” throughout. The Potency result in assay [7] and in assay [8] was “inactive” throughout. In addition, the outcome in [9], in assay [10], in [11] and in assay [12] was inactive.
In the case of `O=C(O)CCCc1ccccc1`, the activity, negative = inhibition was 3.34% in [1] (setting [14]) and -0.114% in [1] (setting [15]). Moreover, the Potency result in [2], in [3], in assay [4], in assay [5], in [6] and in assay [13] was “inactive” in each case. Further, the Potency result in assay [7] and in [8] was “inactive” throughout. The compound was called inactive in [9], in assay [10], in [11] and in assay [12].
With `CCCCOC(=O)c1ccc(N)cc1`, the values for the activity, negative = inhibition in assay [1] (setting [14]) and in [1] (setting [15]) were 5.58% and 10.8%, respectively. Besides, the Potency entry in [2], in [3], in assay [4], in [5], in assay [6] and in assay [13] was “inactive” throughout. Besides, the Potency entry in assay [7] and in [8] was “inactive” each time. Also, the result in assay [9], in [10], in [11] and in [12] was inactive.
As for `NS(=O)(=O)c1cc(-c2nn[nH]n2)c(NCc2cccs2)cc1Cl`, the values for the activity, negative = inhibition in [1] (setting [14]) and in assay [1] (setting [15]) were 0.998% and 13.7%, respectively. The Potency entry in assay [2], in assay [3], in assay [4], in assay [5], in assay [6] and in assay [13] was “inactive” throughout. In addition, the Potency result in [7] and in assay [8] was “inactive” throughout. Besides, the compound was called inactive in assay [9], in assay [10], in assay [11] and in assay [12].
In the case of `CCCCCCCCCCCCCCCCC(C(=O)O)C(O)(CC(=O)O)C(=O)O` (stereo unspecified), the activity, negative = inhibition in assay [1] (setting [14]) is 13.1%; in assay [1] (setting [15]), 1.49%. Besides, the Potency entry in assay [2], in assay [3], in assay [4], in assay [5], in assay [6] and in [13] was “inactive” in each case. Moreover, the Potency result in assay [7] and in [8] was “inactive” throughout. Further, the call in assay [9], in [10], in assay [11] and in [12] was inactive.
With `Cc1ccccc1N=Nc1ccc(N=Nc2c(O)ccc3ccccc23)c(C)c1`, the activity, negative = inhibition is 3.72% in [1] (setting [14]) and 9.83% in assay [1] (setting [15]). Besides, the Potency result in assay [2], in assay [3], in assay [4], in assay [5], in [6] and in assay [13] was “inactive” in each case. Also, the Potency entry in assay [7] and in assay [8] was “inactive” in each case. The compound was called inactive in [9], in [10], in [11] and in assay [12].
Consider `CCc1cccc(CC)c1NC(=O)CN(CC(=O)O)CC(=O)O`, for which the activity, negative = inhibition in assay [1] (at 12.8 µM (top of the series), parasite line A) was 1.37%; in assay [1] (at 12.8 µM (top of the series), parasite line B), 6.7%. Further, the Potency result in [2], in assay [3], in [4], in assay [5], in assay [6] and in assay [13] was “inactive” each time. For the same compound, the Potency result in assay [7] and in assay [8] was “inactive” throughout. Further, the compound was called inactive in assay [9], in assay [10], in assay [11] and in assay [12].
For `NC(=O)c1ccc([N+](=O)[O-])cc1Cl`, the activity, negative = inhibition is -8.53% in [1] (setting [14]) and 6.47% in [1] (setting [15]). For the same compound, the Potency entry in assay [2], in assay [4], in assay [5], in [13], in assay [7] and in assay [8] was “inactive” each time. For the same compound, the Potency in [3] was 8.91 µM (active). Moreover, the call in assay [10], in assay [11] and in assay [12] was inactive.
On to `Nc1ccncc1N`, for which the results for the activity, negative = inhibition in [1] (setting [14]) and in [1] (setting [15]) were 9.9% and 5.99%, respectively. The Potency result in assay [2], in assay [3], in [4], in assay [5], in [6] and in assay [13] was “inactive” in each case. Also, the Potency entry in [7] and in assay [8] was “inactive” each time. In addition, the outcome in assay [9], in assay [10], in assay [11] and in assay [12] was inactive.
On to `O=C(O)c1ccccc1OP(=O)(O)O`, for which the activity, negative = inhibition in assay [1] (setting [14]) is 4.92%; in [1] (setting [15]), 6.75%. The Potency entry in [2], in assay [3], in assay [4], in [5], in assay [6] and in [13] was “inactive” throughout. Besides, the Potency entry in assay [7] and in assay [8] was “inactive” each time. Moreover, the call in assay [9], in [10], in assay [11] and in assay [12] was inactive.
In the case of `CN(C/C=C/C#CC(C)(C)C)Cc1cccc2ccccc12`, the activity, negative = inhibition in [1] (setting [14]) is -1.32%; in [1] (setting [15]), -6.19%. Besides, the Potency result in [2], in [4], in [5], in [6], in [13] and in assay [7] was “inactive” throughout. Moreover, the Potency result in [8] is “inactive”. Besides, the outcome in [9], in [10], in [11] and in assay [12] was inactive.
`CCCCCC(C)N` (stereo unspecified): in assay [1] (setting [15]), the activity, negative = inhibition is -25.4%. Further, in [3], the Potency is 10 µM (active). In addition, the Potency entry in assay [13], in [7] and in assay [8] was “inactive” each time. Besides, the result in assay [10], in [11] and in [12] was inactive.
